ALDH1A1 block – inhibitors of human aldehyde dehydrogenase 1A1; P00352; Purified ALDH1A1, NADH fluorescence, propionaldehyde substrate; Potency, µM (series often up to 75.3 µM), inactives show at the top dose activity, negative = inhibition, most hits filed as inhibitors; hit rate 7.3% among 220,000; active means well fitted inhibition curve with a large enough effect, not every such curve was filed as active; inconclusive means small, poorly fitted or top-dose-only effect, or another doubt; inactive means no such curve, though single readings can be large or run the other way;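 further: plate controls were no enzyme wells and a reference inhibitor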
RORgamma inh – ROR gamma (mouse) transcription inhibition | P51450 | Drosophila S2 Gal4-RORgamma UAS-luciferase reporter, 20 h | Potency, µM (top dose mostly 53.6 µM), inactives show at the highest dose activity change, negative = inhibition, actives largely listed as inhibitors | hit rate 5.4% among 310,000; further: nearly all actives have a fitted effect of over 60% in size
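Luminescence from a UAS-regulated Photinus luciferase reporter in stably transfected Drosophila Schneider cells is measured; decreased signal marks ROR gamma inhibition. Fusion expression is induced by 700 uM copper sulfate for 20 hr.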
Sfp inh – Sfp phosphopantetheinyl transferase inhibition; Q9F4F7; Biochemical Sfp PPTase activity, qHTS; Potency, µM, for the others: largest response in the series, negative = inhibition, actives largely listed as inhibitors; hit rate 3.5% among 310,000; AID 1490;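 further: the enzyme is Sfp with the accession as filed and its product quenches rhodamine fluorescence; 0% = enzyme reaction without inhibitor and -100% = no enzyme wells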
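With Hepes-Na pH 7.6 buffer containing 10 mM MgCl2, Sfp (15 nM) modified BHQ-2-YbbR (12.5 uM) using rhodamine-CoA (5 uM). Two reads 30 minutes apart at 525/598 nm yielded each well's rate.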
PLK1 PBD block – PLK1 (human) polo-box domain binding inhibition; P53350; Plk1 PBD binding of FITC phosphopeptide, fluorescence polarization; Potency, µM, for the others: max response, negative = inhibition, actives largely listed as inhibitors; hit rate 2.8% among 360,000; further: series mostly up to about 57 µM; nearly all actives have a fitted effect of over 65% in size
Target sequence (P53350 whole entry, looked up, the tested form may be a part): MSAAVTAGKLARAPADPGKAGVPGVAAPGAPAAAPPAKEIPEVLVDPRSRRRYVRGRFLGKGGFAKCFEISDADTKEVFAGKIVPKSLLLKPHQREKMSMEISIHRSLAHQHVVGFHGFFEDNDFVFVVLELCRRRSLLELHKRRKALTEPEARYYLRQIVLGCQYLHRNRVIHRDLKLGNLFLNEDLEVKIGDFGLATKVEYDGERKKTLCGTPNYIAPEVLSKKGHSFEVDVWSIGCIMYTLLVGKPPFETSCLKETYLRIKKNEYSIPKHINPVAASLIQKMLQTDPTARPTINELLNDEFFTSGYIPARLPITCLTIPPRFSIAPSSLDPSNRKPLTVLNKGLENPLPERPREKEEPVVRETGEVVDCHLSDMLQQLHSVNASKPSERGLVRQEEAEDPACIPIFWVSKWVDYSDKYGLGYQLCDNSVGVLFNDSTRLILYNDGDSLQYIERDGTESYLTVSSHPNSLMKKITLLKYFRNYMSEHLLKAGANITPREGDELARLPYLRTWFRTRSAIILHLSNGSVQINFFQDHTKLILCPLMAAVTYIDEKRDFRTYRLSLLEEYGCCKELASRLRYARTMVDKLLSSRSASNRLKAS
Gal4-VP16 FLuc – counter-screen for ROR gamma inhibitors: Gal4-VP16 reporter; Potency, µM (doses to about 53.6 µM), for inactives: top-dose activity, negative = inhibition, most hits filed as inhibitors; AID 2546; Drosophila S2 Gal4-VP16 UAS-luciferase, luminescence, 20 h; hit rate 3.5% among 310,000;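 further: Gal4-VP16 expression switched on by copper sulfate through the metallothionein promoter; nearly all actives have a fitted effect of over 50% in size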
Numbers without * were called inactive; ? = inconclusive; . = no result shown; [ ] = another dose, or the depositor's remark. Sampled rows, rich in hits. Any-hit rate of the full collection: about 12%. Unless noted, the call rests on the fitted dose curve; in most records, active means well fitted curve in the direction sought with a large enough effect; inconclusive means small, poorly fitted or top-dose-only effect, or another doubt; inactive means no such curve, though single readings can be large; an effect the other way counts as inactive or inconclusive. Unless noted, on the % scale 0 is the no-effect control and ±100 the full control effect; potency means the concentration at half of the fitted maximal effect.

SMILES	ALDH1A1 block	RORgamma inh	Sfp inh	PLK1 PBD block	Gal4-VP16 FLuc
c1ccc(Cc2nnc3sc(-c4cccs4)nn23)cc1	2.8µM*	37%	10%	15µM*	11%
CC(C)(C)N1CC(c2nc3ccccc3n2CCOc2ccccc2)CC1=O (stereo not drawn)	3.2µM*	30%	16%	2%	11%
COc1cc(CN2C[C@@H](CO)O[C@@H](n3cnc4c(NCC(C)C)ncnc43)C2)cc(OC)c1OC	.	.	.	2%	.
C=CCSSSCC=C	13µM*	-7%	40µM*	.	-5%
S=c1nc(-c2ccccc2Br)[nH][nH]1	10µM*	?	-12%	?	-8%
CC1=C(C(=O)Nc2ccccn2)C(c2ccc(Br)cc2)n2ncnc2N1 (stereo not drawn)	?	7%	18%	-7%	-4%
Cc1cc(C)c(C)c(S(=O)(=O)N2CCC(C(=O)Nc3ccc(S(=O)(=O)N4CCOCC4)cc3)CC2)c1C	.	?	2%	-8%	-11%
CCOC(=O)c1c(-c2ccccc2)csc1NC(=O)CCN1C(=O)c2ccccc2C1=O	?	25%	17%	1%	-5%
O=C(O)CNC(=O)c1ccccc1O	-10%[13.5 µM]	.	.	.	.
CCc1nnc(NC(=O)c2cccc(S(=O)(=O)N3CCN(c4ccccc4)CC3)c2)s1	-1%	13µM*	-7%	-13%	?
Cc1nn(-c2ccccn2)c2nc(-c3cccs3)cc(C(=O)N3CCOCC3)c12	?	-31%	-8%	12µM*	-23%
CCOC(=O)C1CCCN(c2c(NCCc3cccc(C)c3)c(=O)c2=O)C1 (stereo not drawn)	.	1%	25%	2%	1%
CN1/C(=C\C(=O)COC(=O)c2ccccc2O)C(C)(C)c2ccccc21	.	?	-6%	-1%	-9%
CCOc1ccc(NC(=O)OCCN2CCN(CCc3ccccc3)C(C)C2)cc1 (stereo not drawn)	.	.	.	0%	.
CCCCC[n+]1ccn(C2=C([O-])c3ccccc3C(=O)/C2=N\S(=O)(=O)c2ccccc2)c1	5µM*	?	-2%	0%	?
O=C(NCc1ccco1)C1CC(c2ccc(Cl)c(Cl)c2)=NO1 (stereo not drawn)	0%	5%	15%	-3%	4%
CCCC(O)(c1ccc(Cl)cc1)C(CN1CCOCC1)c1ccccc1 (stereo not drawn)	1%	-6%	4%	3%	-19%
CCCS(=O)(=O)NC(=O)C1(C)CCN(C(=O)Cc2cccc3ccccc23)C1 (stereo not drawn)	.	.	.	-6%	.
C/C(=N\Nc1ccccn1)c1ccc2c(c1)OCO2	5%	?	8%	-3%	?
S=C(Nc1ccc(Br)cc1)Nc1ccc2c(c1)OCCO2	.	18µM*	-3%	-14%	?
CN1CCN(C(=O)C2=NOC3(C2)C(=O)Nc2ccccc23)CC1 (stereo not drawn)	.	.	.	-6%	.
COc1cccc(C(O)c2nc(-c3cncnc3)cs2)c1 (stereo not drawn)	.	.	.	6%	.
CC1Cc2cccc3ccc(=O)n(c23)C1 (stereo not drawn)	.	.	.	3%	.
CCOc1ccc(OCCC(=O)OCC(=O)N2CCN(S(=O)(=O)c3ccc(Cl)cc3)CC2)cc1	.	11µM*	-10%	-19%	18µM*
COc1ccc([C@@H](C)C(=O)c2ccc(O)cc2O)cc1	-6%	-4%	1%	.	0%
SMILES	ALDH1A1 block	RORgamma inh	Sfp inh	PLK1 PBD block	Gal4-VP16 FLuc
O=C(O)CSc1c(-c2cccs2)[nH]c2ccccc12	6%	-23%	0%	27µM*	-12%
COc1ccc(OC)c(NC(=O)COC(=O)C2CCCCC2)c1	.	.	.	1%	.
COc1ccccc1CN1CC[C@@]2(CCCN(C(=O)c3cccn3C)C2)C1	?	43%	2%	.	-25%
O=C(Nc1ccc2c(c1)OCCO2)C(CCc1ccccc1)N1CCC(Cc2ccccc2)CC1 (stereo not drawn)	.	.	.	-6%	.
COc1cccc(C(O)c2nc(-c3ccc(F)c(Cl)c3)cs2)c1 (stereo not drawn)	.	.	.	-9%	.
O=C(NC(=S)N1CCN(C(c2ccccc2)c2ccccc2)CC1)c1ccc(S(=O)(=O)N2CCOCC2)cc1	2%	0.32µM*	20%	-4%	0.028µM*
CN1C(C)(C)CC(O)(C(=O)O)CC1(C)C	.	.	.	-19%	.
Cc1ccc(SCc2nc3ccccc3n2CC(=O)Nc2ccccc2)cc1	0%	?	50µM*	1%	0%
COc1ccc2c(C)cc3n[nH]c(=S)n3c2c1	?	3%	16µM*	-2%	0%
Cc1cc([N+](=O)[O-])cc(/C=N\NC(=O)C2COc3ccccc3O2)c1O (stereo not drawn)	.	2.2µM*	20%	-4%	4.5µM*
O=S(=O)(c1ccc2c(c1)OCCO2)N1CCC(n2nnc3cc(F)ccc32)CC1	-11%	34%	15%	21µM*	-6%
O=S(=O)(Nc1ccc2c(c1)OCCO2)c1ccc(F)cc1	-8%	0%	-2%	-7%	13%
O=C(N/C(=C\c1cccnc1)C(=O)N1CCC(O)CC1)c1ccccc1	.	-16%	4%	-9%	5%
CCCOc1ccc(N2C(=O)CC(SCCc3nc4ccccc4[nH]3)C2=O)cc1 (stereo not drawn)	?	-3%	6%	-2%	-19%
COc1ccc(OC)c(NC(=O)CCCCCn2nnc3ccccc3c2=O)c1	.	0%	8%	-11%	-2%
COc1cc2cc(CN(CCc3cccc(C)c3)C(=S)NCCCN3CCOCC3)c(=O)[nH]c2cc1OC	?	7.1µM*	?	-10%	?
Cc1ccc(-n2cc(CN(C)Cc3ncc[nH]3)c(-c3cccc(C)c3)n2)cc1	-5%	-2%	56µM*	5%	6.3µM*
Cc1ccc2nc3c(cc2c1)CN(Cc1ccco1)C(=NCC1CCCO1)S3 (stereo not drawn)	?	?	?	27µM*	-3%[0.365 µM]
CC1CCCN(Cc2c(O)ccc3c2O/C(=C\c2ccco2)C3=O)C1 (stereo not drawn)	?	1%	35µM*	?	4%
COC(=O)c1ccc(Sc2ccc(C)cc2)c(N)c1	?	28%	50µM*	27µM*	11%
S=C(NCC1CCCO1)N1CCN(c2ccccc2)CC1 (stereo not drawn)	-5%	4%	-6%	-13%	6%
C=CCn1c(O)c(N=Nc2ccccc2C)c2ccccc21	2.8µM*	-14%	25µM*	-29%	0%
Cc1ccc(S(=O)(=O)N2CCN(c3ccnc4cc(Cl)ccc34)CC2)cc1C	?	16%	-12%	2%	?
CCCCN(CCCC)S(=O)(=O)c1ccc(OC)c2ncccc12	1%	-42%	8%	-4%	-2%
S=c1nc(-c2cc(Cl)ccc2Cl)[nH][nH]1	6.3µM*	?	50µM*	15µM*	-2%
Cc1sc2nc(COC(=O)c3ccc(N4CCCC(C)C4)c([N+](=O)[O-])c3)[nH]c(=O)c2c1C (stereo not drawn)	-13%	-6%	-20%	-6%	25%
CCc1ccc(Nc2nc3ccccc3c(=O)s2)cc1	-1%	0.89µM*	-14%	-4%	1.4µM*
O=C(NCCc1ccccc1)c1cccs1	7%	?	17%	-7%	-23%
CCN(CC)S(=O)(=O)c1cc(NS(=O)(=O)c2cccc(Cl)c2)ccc1C	18µM*	-8%[10 µM]	10%	-1%	-2%
